Laboratory results as given in PubChem BioAssay AID588722 (National Center for Advancing Translational Sciences (NCATS), 2011).
The source made the active and inactive calls.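 The calls were made as follows: active = potency under 20 µM; inactive = the rest.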

Experiment: High Content Assay for Compounds that inhibit the Assembly of the Perinucleolar Compartment:Cell Migration
Conditions: PC3M cell invasion in 3D collagen microchannel, Hoechst imaging
Text: The perinucleolar compartment (PNC) is a non-membrane-bound nuclear subdomain that is associated with but structurally distinct from the nucleolus. The PNC is a heritable trait, in which the number of PNCs per cell in daughter cells often mimics that of their mother cells. The PNC is heterogeneous in shape, is stable through interphase, disassembles during mitosis, and reassembles in early G1. The PNC is concentrated with newly synthesized RNA polymerase III (pol III) RNAs (MRP RNA, RNAse P H1 RNA, hY RNAs[hY1, 2, 5], Alu RNA, and SRP [7SL] RNA) and RNA binding proteins (nucleolin, PTB, CUG-BP, KSRP, Raver1, Raver2, and Rod). […] In collaboration between Sui Huang from Northwestern University and the NCGC, a high content assay was developed and screened. The hits were then tested in follow-up assays. High-content tumor cell migration assays in 3-dimensional extracellular matrices are powerful tools for modeling and understanding the biology of this critical step in the process of metastasis. However, most of the available methods are not amenable to the throughput required by studies of comparative pharmacology or small scale screening. For this reason, we worked with BellBrook Labs(R) to test our compounds in their automated high-content tumor cell invasion assays.[35] A standard screening-sized plate with an array of embedded microchannels was designed and constructed from common thermoplastics. NIH Chemical Genomics Center [NCGC] NIH Molecular Libraries Probe Centers Network [MLPCN] MLPCN Grant: MH082371 Assay Submitter (PI): Sui Huang, Northwestern University, Feinberg School of Medicine, Cell and Molecular Biology, Chicago, Illinois.
PC3M cells were tested for invasion through 3D fibrillar collagen in the Iuvo Single Microchannel Plate, in the presence of varying levels of test compounds. Channels were prefilled with 820 nL of 3-dimensional type I collagen at 1 mg/mL, through the input port. Following gelation, 2,000 PC3M cells were seeded into the output port using growth media (RPMI + 10% FBS with antibiotics) in a volume of 5 microL. Cells were incubated in a 37 masculineC incubator inside a humidified container to control evaporation (Bioassay dish, Corning). Media including test compounds was changed daily for 5 days. At the end of the assay, cells were fixed and stained with Hoechst 33342, then imaged with 4x objective under epifluorescence. Under these conditions, we can reliably identify cells across the 140 microm height range of the microchannel. Test compounds were serially diluted by a factor of 3, to produce 10 concentrations ranging from 50 or 100 microM to 2.5 nM.

Potency, active:
Cc1oc(-c2ccccc2Cl)nc1CSCC(=O)N1CCCC1 6.2 µM, O=C(Nc1cccnc1)c1cccs1 1.6 µM, CN1c2ccccc2C(C)(C)C12CC(c1ccc(Cl)c(S(=O)(=O)N3CCCC3)c1)=NO2 (stereo unspecified) 3.2 µM, Cc1c(NC(=O)COC(=O)c2cc(-c3ccc(-c4ccccc4)cc3)nc3ccccc23)c(=O)n(-c2ccccc2)n1C 0.117 µM, N=c1c2c(-c3ccccc3)c(-c3ccccc3)n(Cc3ccccc3)c2ncn1CCCO 11.5 µM, CSc1nnc2c3ccccc3n(CCc3ccccc3)c2n1 4.3 µM, COc1ccc(-c2nc(NC(=O)c3n[nH]c(=O)c4ccccc34)sc2C)cc1 3.8 µM, CCN(CC)C(=O)N1c2ccccc2C=Cc2ccccc21 2.1 µM

outcome, inactive:
CCOC(=O)Cn1c(-c2nonc2NC(=O)c2ccccc2F)nc2ccccc21, COc1ccc(-n2c(SC(C)C(=O)Nc3ncc(Cl)cc3Cl)nc3ccccc32)cc1 (stereo unspecified), COC(=O)c1c(-c2ccccc2)csc1NC(=O)c1c(-c2ccccc2)noc1C
